Laboratory results published in PubChem BioAssay (NCI).
About 83,000 compounds went through this panel and 20% of them were active in at least one assay; those are over-represented in the sample as a whole.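 Negative percent growth values reflect cell death: -40 means 40% of the cells present at the start died, and -100 means all died.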 The source made the active and inactive calls. The calls were made as follows: active = growth percent below 10; inactive = the rest.

Key:
Test in all cases: NCI-60 one-dose screen, 48 h (100 = growth as untreated, 0 = no growth, -100 = all killed)
Settings in all cases: 10 µM unless noted
T-47D breast = tested on: T-47D breast
BT-549 breast = tested on: BT-549 breast
MDA-MB-435 melanoma = tested on: MDA-MB-435 melanoma
SW-620 colon = tested on: SW-620 colon
MCF7 breast = tested on: MCF7 breast
HCT-116 colon = tested on: HCT-116 colon
HCC-2998 colon = tested on: HCC-2998 colon
KM12 colon = tested on: KM12 colon

Measured: growth

CC(=O)c1ccc(Nc2nc(SCC(C)C)nc(-c3ccccc3)c2C#N)cc1
inactive: T-47D breast 94.5% | BT-549 breast 92% | MDA-MB-435 melanoma 106% | SW-620 colon 117% | MCF7 breast 100% | HCT-116 colon 83.7% | HCC-2998 colon 105% | KM12 colon 112%

O=C(c1ccc(Cl)cc1)C1[C@H](c2ccc(Cl)cc2)[C@@H](c2ccccc2)NC12C(=O)Nc1ccccc12 (some centres not stated)
inactive: T-47D breast 40.1% | BT-549 breast 96.1% | MDA-MB-435 melanoma 49.1% | SW-620 colon 54% | MCF7 breast 13.2% | HCT-116 colon 26.1% | HCC-2998 colon 34.5% | KM12 colon 30.7%

O=C(NNc1nc2cc(F)ccc2n2c(CN3CCC(O)C3)ccc12)c1cnccn1 (configuration not stated)
active: MCF7 breast 8.92%
inactive: T-47D breast 13% | BT-549 breast 29.5% | MDA-MB-435 melanoma 27.8% | SW-620 colon 24.6% | HCT-116 colon 17.9% | HCC-2998 colon 38.5% | KM12 colon 24.9%

O=S(=O)(NCCCNc1nccc(-c2[nH]c(-c3ccccc3)nc2-c2ccc(Cl)c(O)c2)n1)c1cccc2ccccc12
inactive: T-47D breast 21.9% | BT-549 breast 46% | MDA-MB-435 melanoma 16.6% | SW-620 colon 34.1% | MCF7 breast 16.4% | HCT-116 colon 16.3% | HCC-2998 colon 70% | KM12 colon 21.5%

O=C(Nc1ccc(F)c(F)c1)c1cc(-c2ccc(F)cc2F)ccc1O
active: T-47D breast 3.6% | BT-549 breast -1.22% | MDA-MB-435 melanoma 1.2% | MCF7 breast 0.642% | HCT-116 colon 6.45% | KM12 colon 0.724%
inactive: SW-620 colon 12.3% | HCC-2998 colon 15.5%

O=C(CNc1nc(-c2cccc([N+](=O)[O-])c2)cs1)Nc1cccc([N+](=O)[O-])c1
inactive: BT-549 breast 15.2%
active: T-47D breast -5.2% | MDA-MB-435 melanoma -15.5% | SW-620 colon 1.81% | MCF7 breast -1.07% | HCT-116 colon -8.55% | HCC-2998 colon -55.9% | KM12 colon 4.12%

CCO/C=N/C1=C(C#N)C(c2ccc(Cl)cc2)c2sc3c(CC)cccc3c2O1 (configuration not stated)
active: MDA-MB-435 melanoma -43.2%
inactive: T-47D breast 26.9% | BT-549 breast 59.6% | SW-620 colon 32.3% | MCF7 breast 16.2% | HCT-116 colon 23.1% | HCC-2998 colon 23.6% | KM12 colon 15.3%

N#Cc1cccc(CN2CCC3=C(C2)C(=O)N(Cc2ccc(Cl)cc2)C2=NCCN23)c1
inactive: T-47D breast 23.7% | BT-549 breast 45.4% | MDA-MB-435 melanoma 19.9% | SW-620 colon 33% | MCF7 breast 14.1% | HCT-116 colon 19.6% | HCC-2998 colon 17.6% | KM12 colon 40.9%

N#Cc1c(-c2cccs2)cc(-c2cnccn2)nc1SCC(=O)Nc1ccc(Br)cc1
inactive: T-47D breast 96.2% | BT-549 breast 65.4% | MDA-MB-435 melanoma 74.4% | SW-620 colon 77.3% | MCF7 breast 66.6% | HCT-116 colon 69% | HCC-2998 colon 99.7% | KM12 colon 97.7%

COc1ccc2[nH]cc(-c3csc4nc(-c5ccccc5)cn34)c2c1
active: MDA-MB-435 melanoma -47.7% | HCT-116 colon 4.36% | HCC-2998 colon 6.03%
inactive: T-47D breast 30.7% | BT-549 breast 45.8% | SW-620 colon 25.1% | MCF7 breast 11.5% | KM12 colon 11.6%

COc1c(N2CC3CCCNC3C2)c(F)cc2c(=O)c(C(=O)N/N=C/c3ccc(N(C)C)cc3)cn(C3CC3)c12 (configuration not stated)
inactive: T-47D breast 95.5% | BT-549 breast 121% | MDA-MB-435 melanoma 94% | SW-620 colon 80.7% | MCF7 breast 44.1% | HCT-116 colon 31.3% | HCC-2998 colon 89.4% | KM12 colon 74.5%

CCOC(=O)c1c(Nc2ccccc2)nn2c(-c3ccc(Cl)cc3)ccnc12
inactive: T-47D breast 64.2% | BT-549 breast 103% | MDA-MB-435 melanoma 84.2% | SW-620 colon 84.2% | MCF7 breast 81.3% | HCT-116 colon 61.1% | HCC-2998 colon 91% | KM12 colon 89.1%

O=C(NNc1nc2cc(F)c(F)cc2n2c(CN3CC4CNCC4C3)ccc12)c1ncccn1 (configuration not stated)
inactive: T-47D breast 13.8% | BT-549 breast 28.1% | MDA-MB-435 melanoma 20.4% | SW-620 colon 22.6% | HCT-116 colon 11.7% | HCC-2998 colon 24.7% | KM12 colon 19.2%
active: MCF7 breast 9.66%

COc1ccccc1NCc1cccn1Cc1ccc(F)cc1
inactive: T-47D breast 97% | BT-549 breast 93.3% | MDA-MB-435 melanoma 99.6% | SW-620 colon 98.2% | MCF7 breast 93.1% | HCT-116 colon 93.8% | HCC-2998 colon 105% | KM12 colon 95.9%

CN1CCN(Cc2ccc(NC(=O)c3cncc(C#Cc4cnc5ccc(N6CCN(C)CC6)nn45)c3)cc2C(F)(F)F)CC1
active: MDA-MB-435 melanoma -87.5% | SW-620 colon -74.9% | MCF7 breast -76.2% | HCT-116 colon -20.1% | KM12 colon -78.8%
inactive: T-47D breast 110% | BT-549 breast 73% | HCC-2998 colon 54.8%

COc1ccc2c(c1)c(CC(=O)[Se]CC#N)c(C)n2C(=O)c1ccc(Cl)cc1
active: SW-620 colon -32.7% | HCT-116 colon -46.7% | HCC-2998 colon -4.68% | KM12 colon -5.24%
inactive: T-47D breast 22.4% | BT-549 breast 75.9% | MDA-MB-435 melanoma 26.5% | MCF7 breast 17.3%

CC(=O)c1cc(C(=O)c2ccc(Br)cc2)n2cc(C)cc(C)c12
inactive: T-47D breast 78.8% | BT-549 breast 79% | MDA-MB-435 melanoma 97.7% | SW-620 colon 103% | MCF7 breast 85.3% | HCT-116 colon 85.7% | HCC-2998 colon 82.6% | KM12 colon 97.5%

O=C1Nc2ccccc2/C1=C/c1ccc(COCC2CO2)n1-c1ccc(O)cc1 (configuration not stated)
inactive: T-47D breast 91.4% | BT-549 breast 106% | MDA-MB-435 melanoma 103% | SW-620 colon 96.2% | MCF7 breast 84.6% | HCT-116 colon 99.2% | HCC-2998 colon 108% | KM12 colon 17.8%

O=C(CSc1nnc(-c2ccc3nc(-c4ccccc4)[nH]c3c2)o1)Nc1ccc(C(=O)/C=C/c2ccccc2)cc1
inactive: T-47D breast 98.6% | BT-549 breast 96.8% | MDA-MB-435 melanoma 101% | SW-620 colon 116% | MCF7 breast 87.6% | HCT-116 colon 97% | HCC-2998 colon 106% | KM12 colon 110%

NS(=O)(=O)c1ccc(Nc2nc(N/N=C/c3ccccn3)nc(Nc3ccccc3)n2)cc1
active: T-47D breast -18.4% | BT-549 breast -20.5% | MDA-MB-435 melanoma -84.9% | SW-620 colon -17.8% | MCF7 breast 1.45% | HCT-116 colon -30% | HCC-2998 colon -74.8% | KM12 colon 4.15%

CC1(C)CC[C@]2(C(=O)N3CCOCC3)CC[C@]3(C)C(=CC[C@@H]4[C@@]5(C)C/C(=C/c6ccco6)C(=O)C(C)(C)[C@@H]5CC[C@]43C)[C@@H]2C1
inactive: T-47D breast 75.7% | BT-549 breast 97.4% | MDA-MB-435 melanoma 88.7% | SW-620 colon 74.1% | MCF7 breast 64% | HCT-116 colon 62.1% | HCC-2998 colon 103% | KM12 colon 95.7%

O=C(NNc1nc2cc(F)ccc2n2c(CO)ccc12)c1cnccn1
active: MCF7 breast 8.73%
inactive: T-47D breast 11.7% | BT-549 breast 22.6% | MDA-MB-435 melanoma 27.3% | SW-620 colon 21.3% | HCT-116 colon 17.7% | HCC-2998 colon 44.5% | KM12 colon 22.2%

COc1cc(OC)c(S(N)(=O)=O)cc1C(=O)/C=C/c1ccc(C)cc1
active: T-47D breast 2.31% | MDA-MB-435 melanoma 8.41% | SW-620 colon 6.29% | HCC-2998 colon 8.59% | KM12 colon -1.47%
inactive: BT-549 breast 21.2% | MCF7 breast 12.2% | HCT-116 colon 11.4%

Cc1ccc(-c2cc3nc(C(Cl)Cl)nc(-c4cccs4)n3n2)cc1
inactive: T-47D breast 87.8% | BT-549 breast 97.8% | MDA-MB-435 melanoma 77.6% | SW-620 colon 52.5% | MCF7 breast 59.8% | HCT-116 colon 63.5% | HCC-2998 colon 54.1% | KM12 colon 27.1%

C=CCn1c(SCC(=O)Nc2ccc(C(=O)/C=C/c3ccc(Br)cc3)cc2)nnc1-c1c[nH]c2ccccc12
inactive: T-47D breast 60.7% | BT-549 breast 119% | MDA-MB-435 melanoma 94.7% | SW-620 colon 92.3% | MCF7 breast 22.8% | HCC-2998 colon 109% | KM12 colon 89.3%
active: HCT-116 colon -60.7%

COc1ccc(/C=C(/C)c2ccc3ccc(OC)cc3[o+]2)c(O)c1
inactive: T-47D breast 69.7% | BT-549 breast 87.9% | MDA-MB-435 melanoma 38% | SW-620 colon 30.1% | MCF7 breast 30.7% | HCT-116 colon 50.7% | HCC-2998 colon 114% | KM12 colon 71.6%

N/C(=N\C(N)=N\c1nc2ccccc2s1)c1ccc(C(F)(F)F)cc1
inactive: T-47D breast 69% | BT-549 breast 101% | MDA-MB-435 melanoma 93% | SW-620 colon 106% | MCF7 breast 77.9% | HCT-116 colon 56.4% | HCC-2998 colon 94% | KM12 colon 61.6%

CN1CCN(Cc2ccc(NC(=O)c3cncc(C#Cc4cnc5ccc(NCCCO)nn45)c3)cc2C(F)(F)F)CC1
active: T-47D breast 1.95% | BT-549 breast -81.5% | MDA-MB-435 melanoma -39.8% | SW-620 colon -34.6% | MCF7 breast -34.5% | HCT-116 colon -83.6% | HCC-2998 colon -9.99% | KM12 colon -12.1%

Cc1cc(-c2ccc(Cl)cc2)n(Cc2nnc(SCC(=O)Nc3ccc(S(N)(=O)=O)cc3)n2-c2ccc([N+](=O)[O-])cc2)n1
inactive: T-47D breast 70.3% | BT-549 breast 116% | MDA-MB-435 melanoma 87.4% | SW-620 colon 84.5% | MCF7 breast 58% | HCT-116 colon 60.9% | HCC-2998 colon 97.8% | KM12 colon 79.6%
